Screens as filed in PubChem BioAssay.
Hits are enriched below; roughly 10% of the tested compounds scored in any of these assays.
BAZ2B block: qHTS Assay for Inhibitors of BAZ2B | Bromodomain adjacent to zinc finger domain protein 2B (Homo sapiens), Q9UIF8 | AlphaScreen BAZ2B-H3K14Ac peptide displacement | Potency, µM (highest dose often 114 µM), hits mostly inhibitors | 4.4% of 360,000 active; note: nearly all actives have a fitted effect of over 60% in size
Target sequence (Q9UIF8 whole entry, looked up, the tested form may be a part): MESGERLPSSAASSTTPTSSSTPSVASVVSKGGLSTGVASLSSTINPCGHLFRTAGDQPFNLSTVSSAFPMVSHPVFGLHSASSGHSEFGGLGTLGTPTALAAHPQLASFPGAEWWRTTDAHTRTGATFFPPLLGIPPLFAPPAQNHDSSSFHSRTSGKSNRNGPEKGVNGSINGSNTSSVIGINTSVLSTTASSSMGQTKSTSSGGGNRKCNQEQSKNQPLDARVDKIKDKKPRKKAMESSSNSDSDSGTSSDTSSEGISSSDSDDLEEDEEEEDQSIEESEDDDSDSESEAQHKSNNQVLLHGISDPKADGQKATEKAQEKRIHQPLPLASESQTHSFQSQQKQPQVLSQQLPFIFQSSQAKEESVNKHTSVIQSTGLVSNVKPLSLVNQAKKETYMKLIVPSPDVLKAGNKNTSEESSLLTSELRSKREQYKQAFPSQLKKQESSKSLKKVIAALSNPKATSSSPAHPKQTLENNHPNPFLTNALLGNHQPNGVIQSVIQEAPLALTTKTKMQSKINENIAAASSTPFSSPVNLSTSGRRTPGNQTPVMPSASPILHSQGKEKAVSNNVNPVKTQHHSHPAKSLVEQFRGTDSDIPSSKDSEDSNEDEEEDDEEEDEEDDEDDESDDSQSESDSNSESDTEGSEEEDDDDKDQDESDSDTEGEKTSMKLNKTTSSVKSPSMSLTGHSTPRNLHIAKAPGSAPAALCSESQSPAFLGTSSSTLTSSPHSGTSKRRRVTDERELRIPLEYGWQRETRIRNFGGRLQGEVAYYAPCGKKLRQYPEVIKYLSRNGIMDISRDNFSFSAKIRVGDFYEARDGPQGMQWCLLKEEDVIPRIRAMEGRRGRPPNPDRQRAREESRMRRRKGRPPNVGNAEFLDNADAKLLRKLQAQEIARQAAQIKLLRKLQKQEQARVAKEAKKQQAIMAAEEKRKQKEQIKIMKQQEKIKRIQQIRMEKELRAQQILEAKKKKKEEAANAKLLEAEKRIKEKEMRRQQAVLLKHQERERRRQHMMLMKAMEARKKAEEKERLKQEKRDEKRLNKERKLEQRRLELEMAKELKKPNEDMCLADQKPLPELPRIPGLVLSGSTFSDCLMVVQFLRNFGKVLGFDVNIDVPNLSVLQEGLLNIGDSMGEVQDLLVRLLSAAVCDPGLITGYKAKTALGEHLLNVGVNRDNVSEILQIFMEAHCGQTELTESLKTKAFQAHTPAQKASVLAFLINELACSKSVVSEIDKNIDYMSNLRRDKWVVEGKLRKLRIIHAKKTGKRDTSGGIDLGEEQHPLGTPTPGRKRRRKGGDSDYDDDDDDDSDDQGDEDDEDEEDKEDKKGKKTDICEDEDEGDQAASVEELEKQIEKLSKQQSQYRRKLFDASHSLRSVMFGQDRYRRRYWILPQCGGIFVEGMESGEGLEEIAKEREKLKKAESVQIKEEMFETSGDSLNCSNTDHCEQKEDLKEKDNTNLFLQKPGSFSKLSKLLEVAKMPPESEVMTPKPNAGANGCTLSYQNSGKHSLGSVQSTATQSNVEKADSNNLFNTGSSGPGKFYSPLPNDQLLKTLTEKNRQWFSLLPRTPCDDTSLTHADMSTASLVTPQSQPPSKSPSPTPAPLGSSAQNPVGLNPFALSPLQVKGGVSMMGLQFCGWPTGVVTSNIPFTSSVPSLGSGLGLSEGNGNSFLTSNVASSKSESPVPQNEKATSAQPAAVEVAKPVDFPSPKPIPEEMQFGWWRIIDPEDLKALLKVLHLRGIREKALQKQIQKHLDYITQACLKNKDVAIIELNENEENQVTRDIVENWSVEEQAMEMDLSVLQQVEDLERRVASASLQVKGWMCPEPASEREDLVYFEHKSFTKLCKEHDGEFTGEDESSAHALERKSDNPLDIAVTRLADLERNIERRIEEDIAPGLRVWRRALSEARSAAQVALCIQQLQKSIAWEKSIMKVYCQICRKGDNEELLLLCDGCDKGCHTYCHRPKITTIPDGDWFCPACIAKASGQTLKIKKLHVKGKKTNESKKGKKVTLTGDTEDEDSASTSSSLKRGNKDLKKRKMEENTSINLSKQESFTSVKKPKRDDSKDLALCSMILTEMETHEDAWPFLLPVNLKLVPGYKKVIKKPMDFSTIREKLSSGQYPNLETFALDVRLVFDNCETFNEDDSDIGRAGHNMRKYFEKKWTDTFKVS
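BAZ2B (50 nM) with biotin-H3(5-23)K14Ac peptide (50 nM) in PBS pH 7.4, 0.01% Tween-20, preformed 30 min, then compound 30 min at room temperature; top concentration 110uM. AlphaScreen streptavidin donor/nickel chelate acceptor beads (10 ug/mL final), 20 min dark, signal read.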
HP1b chromo inh: HTS for Inhibitors of HP1-beta Chromodomain Interactions with Methylated Histone Tails. Chromobox protein homolog 1 (Homo sapiens), P83916. AlphaScreen HP1-beta / biotin-H3K9me3 peptide binding. Potency, µM (titrated, usually from 114 µM), usual class: inhibitors. 0.56% of 390,000 active. AID 540317, 2011; note: nearly all actives have a fitted effect of over 70% in size
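Compound inhibition of the preformed complex between 50 nM HP1-beta and 50 nM biotinylated H3K9me3 peptide was read by AlphaScreen. Buffer was PBS pH 7.4 with 0.01% Tween-20. Incubations ran 30 min at room temperature, with 10 ug/mL donor/acceptor beads.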
JMJD2A Tudor: qHTS Assay for Inhibitors of JMJD2A-Tudor Domain; Lysine-specific demethylase 4A (Homo sapiens), O75164; 4.4% of 390,000 active; AlphaScreen JMJD2A-Tudor / H3K4me3 peptide binding; Potency, µM (titrated, usually from 114 µM), hits mostly inhibitors; note: nearly all actives have a fitted effect of over 50% in size
G9a block: qHTS Assay for Inhibitors of Histone Lysine Methyltransferase G9a; Histone-lysine N-methyltransferase EHMT2 (Homo sapiens), Q96KQ7; G9a H3K9 monomethylation, AlphaScreen, 2 h; Potency, µM (titrated, usually from 102 µM), hits mostly inhibitors; 8.8% of 350,000 active; AID 504332, 2011; note: nearly all actives have a fitted effect of over 75% in size
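Signal arises when biotinylated H3K9 peptide, once monomethylated, bridges streptavidin donor and antibody-captured acceptor beads. Enzyme at 20 nM was preincubated 15 min with test compounds; peptide 500 nM and SAM 20 uM then reacted for 2 h.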
GLS inh: qHTS for Inhibitors of Glutaminase (GLS); Glutaminase kidney isoform, mitochondrial (Homo sapiens), O94925; GLS enzymatic activity, qHTS titration; Potency, µM (titrated, usually from 45.5 µM), most hits filed as inhibitors; 0.21% of 410,000 active; AID 624170, 2012
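hKGA in 45 mM KH2PO4 (pH 8.2), 0.02% Tween-20 with compound, then 1mM L-Glutamine (stock as added) plus glutamate oxidase/HRP/Amplex red coupling mix. Fluorescence read initially and after 30 min at RT; signal change reflects glutamate formation.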
Hits are given with their value; – = inactive; ? = inconclusive; · = not tested or not shown; ! = repeats disagree; [ ] = another dose, or the depositor's remark. Calls come from the whole dose curve; as a rule, active = well fitted curve in the direction sought with a large enough effect; inconclusive = small, poorly fitted or top-dose-only effect, or another doubt; inactive = no such curve, though single readings can be large; an effect the other way counts as inactive or inconclusive.

SMILES	BAZ2B block	HP1b chromo inh	JMJD2A Tudor	G9a block	GLS inh
CCC(C)c1ccc(O)c(N)c1 (stereo not given)	–	–	?	2.8µM	–
NS(=O)(=O)c1ccc(CCNC(=O)CNCCc2ccccc2)cc1	50.1µM	?	25.1µM	50.1µM	–
Oc1c(C(c2ccccc2)N2CCCCC2)sc2ncnn12 (stereo not given)	–	–	–	–	–
Cc1ccc(N2C(=O)c3ccccc3C2O)nc1 (stereo not given)	–	·	·	?	·
CCOc1cc(/C=N/N=C2/NC(=O)C(CC(=O)O)S2)ccc1OCc1ccc(Cl)cc1 (stereo not given)	56µM	–	50µM	–	–
COc1ccc([N+](=O)[O-])cc1/C=N/NC(=O)/C(=C\c1cccs1)NC(=O)c1ccccc1	–	–	–	89µM	–
O=C(NCc1ccccn1)c1c(Cl)cccc1Cl	–	–	–	–	–
COc1ccccc1NC(=O)c1oc2ccccc2c1NC(=O)Cc1ccccc1	–	–	–	–	–
COC(=O)c1c(N)sc(Cc2ccccc2)c1C	?	–	–	–[0.501 µM]	–
CCN(CC)C(=O)Cn1c(=O)n(CC2CCC(C(=O)NC)CC2)c(=O)c2sccc21 (stereo not given)	–	–	–	–	–
COc1ccc(C(=O)CSc2nnc(-c3cccnc3)n2Cc2ccco2)cc1	–	–	–	50µM	–
COC(=O)CCCC1=CC2=C(c3ccccc3)C(=O)C(C)(OC(=O)C3CCCC3)C(=O)C2=CN1Cc1ccc(OC)cc1 (stereo not given)	?	?	50.1µM	?	–
CN(C)c1ccc(/C=C(/NC(=O)c2ccccc2)C(=O)N/N=C/c2ccc([N+](=O)[O-])c(O)c2)cc1	18µM	?	45µM	?	–
O=C(COC(=O)c1ccccn1)NC1CCCCC1	–	–	–	·	–
CC(C)(c1cc(Cl)c(O)c(CN2CCOCC2)c1)c1cc(Cl)c(O)c(CN2CCOCC2)c1	·	–	–	·	–
COc1cc(C2NC(=O)NC(O)(C(F)(F)F)C2C(=O)c2cccs2)ccc1O (stereo not given)	–	–	–	–	–
Cc1ccccc1CSCCNC(=O)CN(c1ccccc1)S(=O)(=O)N(C)C	–	–	45µM	–	–
Cc1cc(NC(=S)N(CCCN2CCN(C)CC2)Cc2ccco2)ccc1Cl	–	–	–	32µM	?
CC(NC(=O)CSc1nc(-c2cccc(Cl)c2)nc2cc(=O)[nH]n12)c1nc2ccccc2n1C (stereo not given)	–	–	–	–	–
OC(CNC1CCCc2ccccc21)COc1c(Cl)cccc1Cl (stereo not given)	39.8µM	–	5.62µM	7.94µM	–
Cc1cc(C(=O)CSc2nc(N)cc(N)n2)c(C)n1-c1cccc(F)c1	?	?	28.2µM	–	–
CNc1ccc(Br)cc(C(=O)/C=C/c2cccc(Cl)c2Cl)c1=O	?	–	44.7µM	28.2µM	–
Cn1c(=O)n(Cc2ccccc2)c(=O)c2c1nc1n2CCS1	–	–	–	–	11µM
O=c1c(OC2OC(CO)C(O)C(O)C2OC2OC(CO)C(O)C(O)C2OC2OC(CO)C(O)C(O)C2O)c(-c2ccc(O)c(O)c2)oc2cc(O)cc(O)c12 (stereo not given)	?	–	32µM	?	–
O=C(O)CC1S/C(=N/N=C/c2ccc(-c3ccc(Cl)cc3[N+](=O)[O-])o2)NC1=O (stereo not given)	?	–	?	14µM	–
SMILES	BAZ2B block	HP1b chromo inh	JMJD2A Tudor	G9a block	GLS inh
Cc1nnc(NC(=O)C2CCN(S(=O)(=O)c3ccc(F)c(Cl)c3)CC2)o1	32µM	–	3.5µM	–	–
CCSc1nnc(NS(=O)(=O)c2ccc(C)cc2)s1	–	–	–	?	–
COc1cc(NS(=O)(=O)c2ccc(-n3cccn3)cc2)cc(OC)c1	·	·	·	·	–
COC(=O)c1cc2sccc2n1Cc1c(C)cc(C)cc1C	–	–	–	–	–
CCOC(=O)c1ccc(S(=O)(=O)NCCN(CC)CC)cc1	–	–	–	?	–
Cc1cc(C)cc(NC2=NCC(=O)N2Cc2ccccc2)c1	–	–	–	–[12.7 µM]	–
CCN(CC)c1cc2c(cc1F)c(=O)c(S(=O)(=O)c1ccc(OC)cc1)cn2Cc1ccccc1	–	–	–	–	–
CCOC(=O)/C=C(\C)Sc1cc(=O)oc2ccccc12	–	–	–	–	–
COc1ccc(-c2nc3c(c(SCC(=O)Nc4cccc(O)c4)n2)Cc2c(CO)cnc(C)c2O3)cc1	?	–	–	11.2µM!	–
CC1CCCC(C)N1C(=O)CN1C(=O)C(C)(C)Oc2ccc(C(=O)NC3CCCC3)cc21 (stereo not given)	–	–	–	–	–
Cc1ccc(-n2nc(C)c3c(C(=O)NCc4ccccc4)cc(C4CC4)nc32)cc1	–	–	–	–	–
O=C(O)COc1ccc(/C=N/NC(=O)c2ccc(-c3csc(Nc4ccc(Cl)cc4)n3)cc2)cc1	4µM	20µM	8.9µM	–	?
C/C(CC(=O)NCc1ccccc1)=N\NC(=O)c1cnccn1	–	–	?	40µM	–
COc1ccc(Cl)cc1NC(=S)N1CCN(c2ccccn2)CC1	–	–	–	?	–
COc1ccc(S(=O)(=O)N2CCC(C(=O)NCC(=O)Nc3c(C)cccc3C)CC2)cc1OC	·	–	–	·	–
O=C(/C=C/c1ccc(-c2ccccc2)o1)c1ccccc1	35.5µM	?	–	?	–
CCC(C(=O)NC1CCCC1)N(C(=O)Cn1nnc(-c2ccc(C)o2)n1)c1ccc(OC)cc1 (stereo not given)	–	–	–	–	–
CCCCN1C(=O)/C(=C/C=C2\Oc3ccccc3N2CC)SC1=S	?	–	–	–[0.501 µM]	–
Cc1nc2nc(SCC(=O)NCCc3ccc(Cl)cc3)nn2c(C)c1Cc1ccccc1	–	–	–	–	–
O=C(c1ccco1)N1CCN(c2ncnc3scc(-c4ccccc4)c23)CC1	–	–	–	–	–
COc1ccccc1NS(=O)(=O)c1cccc2nsnc12	–	–	–	·	–
O=C(c1noc2c1CCCCC2)N1CCN(c2cccc(C(F)(F)F)c2)CC1	–	–	–	–	–
Cn1c2c(c(=O)[nH]c1=O)C(c1cccc(O)c1)C1=C(N2)c2ccccc2C1=O (stereo not given)	?	–	–	31.6µM	–
COc1cccc(CN(C)C(=O)c2ccc(N3CCCC3)c([N+](=O)[O-])c2)c1	?	–	45µM	50µM	–
O=C1NC2=C(CCc3ccccc32)C(c2ccc(Br)cc2)N1 (stereo not given)	–	–	–	35µM	–
SMILES	BAZ2B block	HP1b chromo inh	JMJD2A Tudor	G9a block	GLS inh
Cc1ccc(S(=O)(=O)N(CC(=O)Nc2c(C)cccc2C)c2cccc(Cl)c2)cc1	–	–	–	–	–
CC(=O)Nc1cc(-c2ccc(C(=O)N3CCOCC3)cc2)cn2c(-c3ccc(S(C)(=O)=O)cc3)cnc12	·	·	·	·	–
CC1=C(c2ccc(Cl)cc2)S(=O)(=O)NC1=NCCCN1CCN(c2cc(C)ccc2C)CC1	–	–	16µM	?	–
Cc1csc(=O)n1CCC(=O)OCC(=O)NNC(=O)c1ccccc1	–	–	–	56µM	–
Cc1nc2cc(C(=O)OCC(=O)NC34CC5CC(CC(C5)C3)C4)ccc2n1-c1ccccc1	?	–	–	–	–
Cc1ccc(CN2CCc3nc(Nc4ccc5c(c4)OCCO5)ncc3C2)cc1	39.8µM	?	44.7µM	–[12.7 µM]	–
COc1ccc(/C=N/NC2=NCCCCC2)cc1	–	–	–	28.2µM	–
CC(=O)N1CCC2(CCCN(c3ccc(-c4ccccc4)cc3)C2)CC1	·	·	·	–[12.7 µM]	·
CC(C)NCC(O)COc1ccc(CCOCC2CC2)cc1 (stereo not given)	–	–	–	35µM!	–
